Test results published in PubChem BioAssay AID1159580 (chemical genetic matrix, 2015).
In all, about 5,500 compounds went through this assay and about 2,000 (36%) were called active. Inconclusive results (about 18%) are left out. The list shows a part of the results. Unmarked numbers belong to inactive results. No stated cut-off is given here; in the data, active means normalized growth mostly below about 0.91 (no sharp cut-off); inconclusive means no clear call, values can overlap the other calls; inactive means mostly above about 0.92.

Experiment: chemical genetic growth profiling, strain panel (AID 1159580);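 further: tested at 20 µM; growth read once vehicle control cultures reached saturation at 30 °C; 1 = growth at the plate median or of vehicle wells; lower values mean less growth of the strain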
Conditions: growth OD
[1] = S. cerevisiae deletion strains, locus YAL013W, strain DEP1, active compounds read low
[2] = S. cerevisiae deletion strains, locus YBR229C, strain ROT2, active compounds read low
[3] = S. cerevisiae deletion strains, locus YDL101C, strain DUN1, active compounds read low
[4] = S. cerevisiae deletion strains, locus YDR150W, strain NUM1, active compounds read low
[5] = S. cerevisiae deletion strains, locus YEL061C, strain CIN8, active compounds read low
[6] = S. cerevisiae deletion strains, locus YGR078C, strain PAC10, active compounds read low
[7] = S. cerevisiae deletion strains, locus YHR030C, strain SLT2, active compounds read low
[8] = S. cerevisiae deletion strains, locus YJR043C, strain POL32, active compounds read low
[9] = S. cerevisiae deletion strains, locus YJR075W, strain HOC1, active compounds read low
[10] = S. cerevisiae deletion strains, locus YKL190W, strain CNB1, active compounds read low
[11] = S. cerevisiae deletion strains, locus YLR039C, strain RIC1, active compounds read low
[12] = S. cerevisiae deletion strains, locus YLR262C, strain YPT6, active compounds read low
[13] = S. cerevisiae deletion strains, locus YMR263W, strain SAP30, active compounds read low
[14] = S. cerevisiae deletion strains, locus YMR307W, strain GAS1, active compounds read low
[15] = S. cerevisiae deletion strains, locus YNL153C, strain GIM3, active compounds read low
[16] = S. cerevisiae deletion strains, locus YNL322C, strain KRE1, active compounds read low
[17] = S. cerevisiae deletion strains, locus YPL055C, strain LGE1, active compounds read low
[18] = S. cerevisiae deletion strains, locus YPL241C, strain CIN2, active compounds read low
[19] = S. cerevisiae strains, strain wild type, active compounds read low

COC(=O)c1c(C)[nH]c(C)c1C(C)=O
normalized growth [1]: 1.03 | normalized growth [2]: 1.01 | normalized growth [3]: 0.968 | normalized growth [4]: 1.01 | normalized growth [5]: 1.01 | normalized growth [6]: 1.03 | normalized growth [7]: 1.05 | normalized growth (S. cerevisiae deletion strains, locus YHR087W, strain rtc3, active compounds read low): 1.03 | normalized growth (S. cerevisiae deletion strains, locus YJL187C, strain SWE1, active compounds read low): 0.995 | normalized growth [8]: 0.976 | normalized growth [9]: 0.999 | normalized growth [10]: 1.01 | normalized growth [11]: 1.07 | normalized growth (S. cerevisiae deletion strains, locus YLR058C, strain SHM2 (second series), active compounds read low): 1 | normalized growth (S. cerevisiae deletion strains, locus YLR085C, strain ARP6, active compounds read low): 1.18 | normalized growth [12]: 1.02 | normalized growth (S. cerevisiae deletion strains, locus YML094W, strain GIM5, active compounds read low): 1.04 | normalized growth (S. cerevisiae deletion strains, locus YMR219W, strain ESC1, active compounds read low): 1.01 | normalized growth [13]: 1 | normalized growth [14]: 1.03 | normalized growth [15]: 0.994 | normalized growth (S. cerevisiae deletion strains, locus YNL298W, strain CLA4 (second series), active compounds read low): 1.01 | normalized growth [16]: 1.01 | normalized growth (S. cerevisiae deletion strains, locus YNR030W, strain Alg12, active compounds read low): 1.04 | normalized growth [17]: 1.05 | normalized growth [18]: 1.08 | normalized growth (S. cerevisiae deletion strains, locus YPR135W, strain CTF4, active compounds read low): 1.36 [resistant] (active) | normalized growth [19]: 1.01

COC(=O)c1c(Cl)c(Cl)c(C(=O)OC)c(Cl)c1Cl
normalized growth [1]: 0.991 | normalized growth (S. cerevisiae deletion strains, locus YBR021W, strain FUR4, active compounds read low): 0.972 | normalized growth [2]: 1 | normalized growth (S. cerevisiae deletion strains, locus YCL029C, strain bik1, active compounds read low): 1.01 | normalized growth (S. cerevisiae deletion strains, locus YDL035C, strain GPR1, active compounds read low): 1.01 | normalized growth (S. cerevisiae deletion strains, locus YDL074C, strain BRE1, active compounds read low): 0.927 | normalized growth [3]: 0.978 | normalized growth (S. cerevisiae deletion strains, locus YDL134C, strain PPH21, active compounds read low): 0.998 | normalized growth (S. cerevisiae deletion strains, locus YDL185W, strain tfp1, active compounds read low): 1.01 | normalized growth (S. cerevisiae deletion strains, locus YDL192W, strain arf1, active compounds read low): 1 | normalized growth (S. cerevisiae deletion strains, locus YDR101C, strain arx1, active compounds read low): 0.995 | normalized growth [4]: 1 | normalized growth (S. cerevisiae deletion strains, locus YDR162C, strain NBP2, active compounds read low): 0.997 | normalized growth (S. cerevisiae deletion strains, locus YDR318W, strain mcm21, active compounds read low): 1 | normalized growth (S. cerevisiae deletion strains, locus YDR388W, active compounds read low): 1 | normalized growth (S. cerevisiae deletion strains, locus YDR502C, strain sam2, active compounds read low): 0.999 | normalized growth [5]: 0.999 | normalized growth (S. cerevisiae deletion strains, locus YER110C, active compounds read low): 1 | normalized growth (S. cerevisiae deletion strains, locus YER155C, strain BEM2, active compounds read low): 0.984 | normalized growth (S. cerevisiae deletion strains, locus YER167W, strain BCK2, active compounds read low): 0.998 | normalized growth (S. cerevisiae deletion strains, locus YGL078C, strain dbp3, active compounds read low): 1.01 | normalized growth (S. cerevisiae deletion strains, locus YGL086W, strain mad1, active compounds read low): 0.998 | normalized growth (S. cerevisiae deletion strains, locus YGL248W, strain PDE1, active compounds read low): 1.01 | normalized growth [6]: 0.987 | normalized growth (S. cerevisiae deletion strains, locus YGR135W, strain pre9, active compounds read low): 0.994 | normalized growth (S. cerevisiae deletion strains, locus YGR229C, strain SMI1, active compounds read low): 0.988 | normalized growth (S. cerevisiae deletion strains, locus YGR252W, strain gcn5, active compounds read low): 0.944 | normalized growth [7]: 0.971 | normalized growth (S. cerevisiae deletion strains, locus YHR079C, strain IRE1 (second series), active compounds read low): 1 | normalized growth (S. cerevisiae deletion strains, locus YHR094C, strain hxt1, active compounds read low): 1 | normalized growth (S. cerevisiae deletion strains, locus YHR129C, strain ARP1, active compounds read low): 0.996 | normalized growth (S. cerevisiae deletion strains, locus YHR200W, strain rpn10, active compounds read low): 1 | normalized growth (S. cerevisiae deletion strains, locus YIL066C, strain RNR3, active compounds read low): 0.984 | normalized growth (S. cerevisiae deletion strains, locus YIL073C, strain SPO22, active compounds read low): 1.03 | normalized growth (S. cerevisiae deletion strains, locus YIL125W, strain kgd1, active compounds read low): 0.994 | normalized growth (S. cerevisiae deletion strains, locus YIR030C, strain dcg1, active compounds read low): 1.01 | normalized growth (S. cerevisiae deletion strains, locus YJL095W, strain BCK1, active compounds read low): 0.962 | normalized growth (S. cerevisiae deletion strains, locus YJL134W, strain LCB3, active compounds read low): 1 | normalized growth (S. cerevisiae deletion strains, locus YJL168C, strain set2, active compounds read low): 1 | normalized growth (S. cerevisiae deletion strains, locus YJL187C, strain SWE1 (second series), active compounds read low): 1.01 | normalized growth [8]: 0.969 | normalized growth [9]: 0.978 | normalized growth (S. cerevisiae deletion strains, locus YKL009W, strain mrt4, active compounds read low): 0.987 | normalized growth (S. cerevisiae deletion strains, locus YKL068W, active compounds read low): 0.996 | normalized growth (S. cerevisiae deletion strains, locus YKL085W, strain MDH1 (second series), active compounds read low): 0.995 | normalized growth (S. cerevisiae deletion strains, locus YKL085W, strain MDH1, active compounds read low): 0.995 | normalized growth [10]: 0.998 | normalized growth (S. cerevisiae deletion strains, locus YKR001C, strain vps1, active compounds read low): 1.03 | normalized growth [11]: 1.24 | normalized growth (S. cerevisiae deletion strains, locus YLR058C, strain SHM2, active compounds read low): 1 | normalized growth (S. cerevisiae deletion strains, locus YLR102C, strain apc9, active compounds read low): 1.01 | normalized growth [12]: 1.18 | normalized growth (S. cerevisiae deletion strains, locus YLR268W, strain sec22, active compounds read low): 0.992 | normalized growth (S. cerevisiae deletion strains, locus YLR330W, strain CHS5, active compounds read low): 1 | normalized growth (S. cerevisiae deletion strains, locus YLR342W, strain FKS1 (second series), active compounds read low): 1.01 | normalized growth (S. cerevisiae deletion strains, locus YLR371W, strain rom2, active compounds read low): 1.01 | normalized growth (S. cerevisiae deletion strains, locus YLR418C, strain cdc73, active compounds read low): 0.929 | normalized growth (S. cerevisiae deletion strains, locus YML016C, strain PPZ1, active compounds read low): 0.993 | normalized growth (S. cerevisiae deletion strains, locus YML032C, strain rad52, active compounds read low): 1.01 | normalized growth (S. cerevisiae deletion strains, locus YML124C, strain tub3, active compounds read low): 1.01 | normalized growth (S. cerevisiae deletion strains, locus YMR078C, strain ctf18, active compounds read low): 1.01 | normalized growth (S. cerevisiae deletion strains, locus YMR223W, strain ubp8, active compounds read low): 1 | normalized growth [13]: 0.987 | normalized growth [14]: 0.972 | normalized growth (S. cerevisiae deletion strains, locus YNL067W, strain RPL9B, active compounds read low): 0.985 | normalized growth (S. cerevisiae deletion strains, locus YNL128W, strain TEP1, active compounds read low): 1 | normalized growth [15]: 1 | normalized growth (S. cerevisiae deletion strains, locus YNL233W, strain BNI4, active compounds read low): 1.01 | normalized growth (S. cerevisiae deletion strains, locus YNL250W, strain rad50, active compounds read low): 1.01 | normalized growth (S. cerevisiae deletion strains, locus YNL271C, strain bni1, active compounds read low): 1.01 | normalized growth (S. cerevisiae deletion strains, locus YNL298W, strain CLA4, active compounds read low): 0.997 | normalized growth (S. cerevisiae deletion strains, locus YNL307C, strain MCK1, active compounds read low): 0.998 | normalized growth [16]: 0.994 | normalized growth (S. cerevisiae deletion strains, locus YNR052C, strain pop2, active compounds read low): 1.02 | normalized growth (S. cerevisiae deletion strains, locus YOL006C, strain TOP1, active compounds read low): 0.914 | normalized growth (S. cerevisiae deletion strains, locus YOL012C, strain htz1): 0.967 | normalized growth (S. cerevisiae deletion strains, locus YOL147C, strain pex11, active compounds read low): 1.01 | normalized growth (S. cerevisiae deletion strains, locus YOR061W, strain CKA2, active compounds read low): 0.999 | normalized growth (S. cerevisiae deletion strains, locus YOR069W, strain VPS5, active compounds read low): 1 | normalized growth (S. cerevisiae deletion strains, locus YOR136W, strain idh2, active compounds read low): 1 | normalized growth (S. cerevisiae deletion strains, locus YOR144C, strain elg1, active compounds read low): 1 | normalized growth (S. cerevisiae deletion strains, locus YOR184W, strain ser1, active compounds read low): 0.989 | normalized growth (S. cerevisiae deletion strains, locus YOR316C, strain cot1, active compounds read low): 1 | normalized growth [17]: 0.937 | normalized growth [18]: 0.99 | normalized growth (S. cerevisiae deletion strains, locus YPR119W, strain clb2, active compounds read low): 1 | normalized growth (S. cerevisiae deletion strains, locus YPR141C, strain kar3, active compounds read low): 1.01 | normalized growth (S. cerevisiae deletion strains, locus YPR163C, strain tif3, active compounds read low): 1 | normalized growth (S. cerevisiae deletion strains, locus YPR167C, strain met16, active compounds read low): 0.995 | normalized growth (S. cerevisiae deletion strains, strain wtn01, active compounds read low): 0.998 | normalized growth [19]: 0.991
